Bioassay records from PubChem.
USP2a block: inhibitors of human ubiquitin-specific protease USP2a; Potency, µM (series often up to 38.3 µM), hits mostly inhibitors; AID 463254; 330,000 tested, 0.01% active; O75604; USP2 core, Ub-CHOP2 coupled fluorogenic reporter, 485/531
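Cell-free coupled assay: 10nM USP2 core preincubated 30min RT with compound in Tris-HCl pH 8.0/CaCl2/CHAPS buffer, then 25nM Ub-CHOP2 and 25nM reporter substrate; fluorescence (Ex 485/Em 531) read after 60min RT, normalized to NEM inhibition, concentration-response curves fitted.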
CtBP-E1A inh: blocks the CtBP interaction with E1A. AlphaScreen GST-E1A/His-CtBP binding, 1536-well; stronger effect = lower value. activity change, % (test concentration not listed). 340,000 tested, 0.49% active. AID 651724; in the data active = activity change below about -65%; inconclusive = mostly about -30% to -63%
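In 5 uL wells, 23 nL compound meets equimolar GST-E1A and His-CtBP (5X stock 125 nM each) for 2 h, 37 °C. Beads (5X, 50 ug/mL) then 1 h, 37 °C, dark.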
PI4K2A inh: inhibitors of human PI4K2A; purified PI4K2A, ADP-Glo luminescence, 1 h; stronger effect = lower value; activity change, negative = inhibition, % at 76.9 µM; 420,000 tested, 0.13% active; in the data active = activity change below about -50%; inconclusive = mostly about -30% to -49%
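PI4K2A activity was measured by ADP-Glo luminescence: enzyme (4 ug/mL stock) and phosphatidylinositol (1.2 mM stock) in Tris pH 7.5/MgCl2/EGTA/Triton X-100 buffer were reacted with ATP (300 microM stock) for one hour at ambient temperature.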
RGS4 inh: inhibitors of human regulator of G protein signaling 4 | Transcreener GDP fluorescence polarization, RGS4-accelerated GTP hydrolysis | Potency, µM (series often up to 114 µM), actives largely listed as inhibitors | 390,000 tested, 0.039% active | P49798 | AID 504845; also: nearly all actives have a fitted effect of over 75% in size
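MLSMR compounds (23 nl, pin-transferred) preincubated 10 min at room temperature with a 500nM (2x) first reagent, then RGS4 at 900nM (2x) plus Transcreener GDP mix added; fluorescence polarization (620/688 nm) read before and after 90 min at 30 °C.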
Eya2 phos inh: blocks the phosphatase activity of human Eya2 | 330,000 tested, 0.006% active | recombinant Eya2, OMFP fluorescence dephosphorylation (OMFP is methylfluorescein phosphate) | O00167 | Potency, µM (series often up to 76.9 µM), hits mostly inhibitors
Target sequence (O00167 whole entry, looked up): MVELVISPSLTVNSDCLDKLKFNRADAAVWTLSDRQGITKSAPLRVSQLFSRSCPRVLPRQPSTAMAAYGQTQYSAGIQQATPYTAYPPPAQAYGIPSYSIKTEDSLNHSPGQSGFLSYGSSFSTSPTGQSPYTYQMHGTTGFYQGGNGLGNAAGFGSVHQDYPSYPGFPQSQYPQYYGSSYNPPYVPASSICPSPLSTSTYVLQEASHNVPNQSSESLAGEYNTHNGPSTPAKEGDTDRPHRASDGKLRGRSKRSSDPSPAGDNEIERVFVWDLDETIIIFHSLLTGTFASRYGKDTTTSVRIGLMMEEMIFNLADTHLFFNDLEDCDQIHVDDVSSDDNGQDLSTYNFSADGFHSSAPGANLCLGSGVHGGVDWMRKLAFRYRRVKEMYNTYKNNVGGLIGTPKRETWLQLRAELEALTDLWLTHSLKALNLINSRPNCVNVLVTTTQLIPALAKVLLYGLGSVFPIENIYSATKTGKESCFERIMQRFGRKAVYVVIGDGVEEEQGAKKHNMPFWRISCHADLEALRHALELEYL
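Eya2 (0.2 uM) preincubated 10 min at ambient with compound, then OMFP substrate added at 50 uM; 10 min reaction in 50 mM HEPES pH 7.5, 50 mM NaCl, 5 uM MgCl2, 0.05% BSA, 1 mM DTT. Fluorescence read at Ex 485/Em 525 nm.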
Six1-Eya2 blk: inhibitors of human Six1/Eya2 interaction | Q15475+O00167 | AlphaScreen GST-Six1/His-Eya2 binding, biochemical; stronger effect = lower value | activity change, % (test concentration not listed) | 360,000 tested, 0.56% active | AID 651725; in the data active = activity change below about -65%; inconclusive = mostly about -30% to -63%
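Six1/Eya2 binding was read as AlphaScreen signal after compounds were pinned into GST-Six1 plus His-tagged Eya2 (5X stock 250/500 nM) in pH 8.0 Tris/NaCl/TCEP buffer, beads added, then incubated 1 h, 37 C, dark.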
Each line names hits and unclear results; the compound was inactive in the other large screens; ! = not confirmed by another sample. In the library only some 0.72% were active in any assay of this set; here they are far more common. Unless noted, calls follow the shape of the dose curve; as a rule, active = well fitted curve in the direction sought with a large enough effect; inconclusive = small, poorly fitted or top-dose-only effect, or another doubt; inactive = no such curve, though single readings can be large; an effect the other way counts as inactive or inconclusive.

CCn1c2ccc(C)cc2c2n[nH]c(=S)nc21	CtBP-E1A inh -88, RGS4 inh inconclusive, Six1-Eya2 blk -75
C=CCNc1nc(-c2ccccn2)nnc1-c1ccccc1	CtBP-E1A inh -91.8, Six1-Eya2 blk -92.4
Cc1cc(N(C)C)ccc1N=Nc1ccc(N)cc1	CtBP-E1A inh -73.8, Six1-Eya2 blk -76.7 (no result: USP2a block, Eya2 phos inh)
COc1ccc2c(c1)sc1nc(-c3ccccc3)cn12	PI4K2A inh -60
Fc1c(F)c(F)c(/C=N/NC(=S)Nc2cccnc2)c(F)c1F	none
Cc1ccc(S(=O)(=O)N2CCOCC2)cc1NC(=O)CNCc1ccccc1Cl	none
O=C(CSc1n[nH]c(=O)[nH]c1=O)N/N=C/c1ccccc1O	CtBP-E1A inh -77, Six1-Eya2 blk -80
O=[N+]([O-])c1ccc(C=Nc2cccc3ccccc23)s1	CtBP-E1A inh -69.6, Six1-Eya2 blk inconclusive
O=S(=O)(c1ccc2ccccc2c1)N1CCOCC1	none
Cc1nnc(N2CCN(C(=O)NC(C)C)CC2)c2nn(-c3ccccc3)c(C)c12	none (no result: USP2a block, CtBP-E1A inh, Eya2 phos inh, Six1-Eya2 blk)
Oc1cccc(/C=N/NC(=S)Nc2cccnc2)c1O	CtBP-E1A inh -94.7, Six1-Eya2 blk -90.6
C#CCOCCOCCOCCNc1nc(N2CCN(C(=O)CCCCCCCCCCNC(=O)[C@H](CO)n3cc(CCCCCN)nn3)CC2)nc(N2CCN(C(=O)CCCCCCCCCCNC(=O)[C@H](CCCN=C(N)N)n3cc(C[C@@H](C)CC)nn3)CC2)n1	USP2a block inconclusive (no result: CtBP-E1A inh, PI4K2A inh, RGS4 inh, Six1-Eya2 blk)
COc1ccc(NC(=O)N(C)C[C@H]2Oc3ccc(NC(=O)Cc4ccccc4)cc3C(=O)N([C@H](C)CO)C[C@@H]2C)cc1	none
Oc1ccc(/C=N/NC(=S)Nc2cccnc2)c(O)c1	CtBP-E1A inh -81.6, Six1-Eya2 blk -89.9
O=C1C(O)=C(O)C(=O)c2ccccc21	PI4K2A inh -50 (no result: USP2a block, Eya2 phos inh)
Cc1ccc(S(=O)(=O)/N=C2\C=C(NS(=O)(=O)c3ccccc3)C(=O)c3ccccc32)cc1	PI4K2A inh inconclusive, Six1-Eya2 blk inconclusive (no result: USP2a block, Eya2 phos inh)
CCCc1cn(-c2ccc3c(c2)[C@]2(CC(=O)N(C)C2c2ccccc2)C(=O)N3CC(C)C)nn1 (stereo partly specified)	none (no result: USP2a block, CtBP-E1A inh, RGS4 inh, Eya2 phos inh, Six1-Eya2 blk)
CC1CCc2nc3ncn(Cc4ccccc4C#N)c(=O)c3cc2C1 (stereo unspecified)	none (no result: USP2a block, CtBP-E1A inh, Eya2 phos inh, Six1-Eya2 blk)
CCN(CC)C(=O)Oc1ccc(Cl)c2cccnc12	none
Cc1c(N/N=C(\C#N)C(=O)c2ccc(Cl)cc2)c(=O)n(-c2ccccc2)n1C	CtBP-E1A inh -75.6, Six1-Eya2 blk -82.1
c1ccc(CNCCN2CCNCC2)nc1	CtBP-E1A inh -72, Six1-Eya2 blk -86
O=C(CN1CCOCC1)N/N=C/c1c(O)ccc2ccccc12	CtBP-E1A inh -93, Six1-Eya2 blk -95
Cc1ccc(S(=O)(=O)N2CCOCC2)cc1NC(=O)CNCc1ccccn1	CtBP-E1A inh -93.6, Six1-Eya2 blk -68.6
Cc1ccc2c(c1)C(N1CCCC1=O)CC(c1ccco1)N2 (stereo unspecified)	PI4K2A inh -62
O=C(NCc1ccccc1)C(=O)NCC(c1ccc2c(c1)OCO2)N1CCOCC1 (stereo unspecified)	none (no result: USP2a block, CtBP-E1A inh, Eya2 phos inh, Six1-Eya2 blk)
CC(C)C(=O)Nc1cccc(C(F)(F)F)c1	none (no result: USP2a block, CtBP-E1A inh, RGS4 inh, Eya2 phos inh, Six1-Eya2 blk)
O=C(CCC(=O)Nc1ccc(F)cc1)N/N=C/c1ccc(O)cc1O	CtBP-E1A inh inconclusive, Six1-Eya2 blk inconclusive
COc1ccc(C(=O)Nc2ccc(N3CCOCC3)cc2)cc1S(=O)(=O)N1CCOCC1	none
O=C(N=Nc1c(O)[nH]c2ccccc12)c1cc(NS(=O)(=O)c2cccs2)cc(NS(=O)(=O)c2cccs2)c1	PI4K2A inh -51.1
COc1ccc(C2=NN(C3=NN=C(N)Cc4ncnn43)C(O)(C(F)(F)F)C2)cc1 (stereo unspecified)	CtBP-E1A inh -86, Six1-Eya2 blk -68
CCN(CC)C(=O)Cn1cnc2c1c(=O)n(C)c(=O)n2C	none
CCCCC(CC)CNC(=O)CC(C)OC(=O)CCC(=O)O (stereo unspecified)	none (no result: USP2a block, CtBP-E1A inh, RGS4 inh, Eya2 phos inh, Six1-Eya2 blk)
